Reference: the supplement of paper PMC6555819

Columns and labels:
Assay in all cases: PBM binding z-score (relative to random genomic background probes); higher = stronger binding; sequences stand for … in GC…GCGATTGACAGCGTAGAATGAAGG
[1] = test system: RARb homodimer (NR concentration 270 nM)
Outline: (§1)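 Binding buffer was PBS pH 7.4 with 2% milk, 0.02% Triton X-100, 1 mM DTT, 0.2 mg/mL BSA and 0.4 mg/ml salmon testes DNA. In it, ligand-free nuclear receptor dimers were incubated 1 h on custom Agilent 4×180K protein-binding microarrays carrying double-stranded probes. Antibodies against each partner (one per run) detected binding, and z-scores were calculated against random background probes after regression normalization of scanned fluorescence.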

[2] = test system: RARg:RXRa (NR concentration 270 nM, RXRa partner concentration 90 nM)
Outline: as §1

[3] = test system: RARg homodimer (NR concentration 270 nM)
Outline: as §1

[4] = test system: RXRa DBDmut IVT, anti-RXR (DBD mutation: RXRa K156A/R161A, NR concentration 90 nM)
Outline: as §1

[5] = test system: RXRa homodimer (NR concentration 180 nM)
Outline: as §1

[6] = test system: THRa:RXRa (NR concentration 90 nM, RXRa partner concentration 90 nM)
Outline: as §1

[7] = test system: THRa homodimer (NR concentration 90 nM)
Outline: as §1

[8] = test system: VDR homodimer (NR concentration 270 nM)
Outline: as §1

Row | Sequence | PBM binding z-score [1] | PBM binding z-score [2] | PBM binding z-score [3] | PBM binding z-score [4] | PBM binding z-score [5] | PBM binding z-score [6] | PBM binding z-score [7] | PBM binding z-score [8]
1 | CCGACTGGGGCAAGGTTACCACAACGCACAGCCA | 1.53 | 1.13 | 1.45 | -0.491 | 1.12 | 1.31 | 0.612 | -0.211
2 | GCTAGTTGGTCAGTAAAAGGGCACACACCGGTCG | 2.59 | 1.6 | 1.32 | -0.382 | 0.632 | 0.395 | -0.0299 | 0.271
3 | CCTACTGGGCCACGAAAGGTCATTGCTTCAGTGA | 4.75 | 4.81 | 4.35 | 0.871 | 4.81 | 3.73 | 0.827 | 2.61
4 | CCGACTGGGGCAGAAAGGTTACCTTACCATCCGG | 1.97 | 1.25 | 0.987 | -0.233 | 1.28 | 1.39 | 0.772 | -0.247
5 | CCTTACGAGTCAAGGTTATAGCACGGGTGGTACG | 1.07 | 0.83 | 0.637 | 0.174 | 1.07 | 1.58 | 0.715 | 0.529
6 | GCATATAGGTAATACAAGGTGAAAATCCGATTGT | 0.426 | 0.529 | 0.709 | 0.0693 | 0.677 | 3.98 | 0.487 | 0.0319
7 | ATCCCAAGGTGATCGTGAGGTCGTTGATACTAAC | 1.61 | 1.97 | 0.447 | 0.515 | 1.21 | 3.42 | 2.59 | 2.9
8 | GCTCGGAGGACAAGGTCAGAGCTTTGTCCGTAGA | 2.9 | 3.28 | 3.6 | 0.373 | 2.33 | 2.87 | 1.13 | 0.705
9 | AGCCAAAGTTCACTAGGTAACGTAAGATTCAGCT | 3.85 | 4.99 | 5.83 | 4.29 | 3.74 | 1.91 | -0.25 | 3.46
10 | CCGACTGGGGGAAGGTTACCATAACGCACAGCCA | 0.998 | 1.06 | 1.02 | -0.37 | 1.02 | 1.1 | 0.107 | 0.178
11 | GCGACTGGGGCATCAGCAGGTTACTATAACTTAA | 0.782 | 0.807 | 0.379 | 0.136 | 0.331 | 0.816 | 0.104 | 0.0737
12 | TCTCGGATGACACGAAGGTCAGAGCTTTCCAGAG | 3.15 | 2.66 | 2.31 | 0.542 | 2.48 | 1.68 | 0.229 | 0.13
13 | GGAACGAGGGCAAGTTGATGGCAGAGTTTGATGG | 1.59 | 1.66 | 1.92 | 2.1 | 1.05 | 1.34 | 0.188 | 1.5
14 | CATACTGGGCCAAAGGTCATTGATTCCAATGCTC | 4.79 | 5.89 | 5.04 | 1.73 | 6.78 | 3.47 | 1.03 | 2.42
15 | AGAATGAGTTTAAGATCAGGGAAACAGAATACAT | -0.102 | 0.254 | 0.612 | 2.68 | 0.484 | 0.276 | -0.184 | 2.06
16 | ATCGAAAGGTCGAGGGTGAGTATACCCACCCGAA | 2.59 | 4.14 | 4.24 | 0.471 | 4.59 | 1.94 | -0.00779 | 0.138
17 | TGTCAAAGTTCAAAGGTAGCGTAAGTATCCACAC | 3.86 | 5.84 | 5.8 | 4.41 | 6.07 | 2.76 | -0.0719 | 3.39
18 | CGAGCGAGGGCATGAGTTGATAGCAAATGCCGAT | 0.657 | 1.14 | 1.22 | 2.15 | 1.19 | 0.963 | -0.509 | 1.46
19 | TATATAGGGTCAAAGGCCAGAGTACGAATGTCGA | 3.73 | 5.52 | 5.07 | 3.21 | 6.74 | 3.92 | 1.41 | 2.45

Row | Sequence | PBM binding z-score [1] | PBM binding z-score [2] | PBM binding z-score [3] | PBM binding z-score [4] | PBM binding z-score [5] | PBM binding z-score [6] | PBM binding z-score [7] | PBM binding z-score [8]
20 | CCTTACGGGTTACTGACAGGTTATAGCATTTGGA | 0.885 | 2.22 | 0.806 | 0.177 | 1.54 | 1.11 | -0.00572 | 0.261
21 | ATATGTAGGTTAAGGGTCATTCAAGTTGGTTCGC | 4.23 | 4.98 | 4.09 | 1.9 | 6.39 | 4.2 | 1.78 | 3.88
22 | TTACCAAGGGGAAAGGTCGTTGATGCACGCCTTG | 1.72 | 1.92 | 0.864 | 0.0883 | 2.86 | 1.4 | -0.14 | 1.52
23 | TCTTTTAGTTGATTAGGGCAACCGAAACAGCGGA | 1.02 | 1.27 | 1.12 | 1.2 | 0.836 | 1.07 | 0.745 | 0.435
24 | ACTTACGGGTCCACGAGGTTATAGCACGCGTATA | 1.33 | 1.43 | 0.919 | 3.07 | 1.61 | 2.26 | 1.65 | 3.37
25 | GATACAGGATCAGCTAGAGGCCAGAGTATGGAAA | -0.0727 | 1.16 | 0.363 | -0.823 | 0.154 | -0.0869 | -1 | -0.773
26 | CCTACTGGGCCATTCAGAGGTAATTGATCATATG | -0.0878 | 0.0655 | 0.162 | -0.042 | -0.244 | 0.3 | -0.433 | -0.114
27 | TCATATAGGTGAACAGGTGAAAGTCCGTAAGTTA | 1.38 | 1.52 | 1.13 | 1.68 | 1.75 | 1.13 | 0.464 | 0.153
28 | TCGAGTAGGTTAGTCGGGGCCTTCAGCCAACATA | -0.149 | -0.47 | -0.571 | 0.14 | -0.278 | 1.57 | -0.433 | -0.455
29 | TAGCCTAGGTAATGCGGGCCAGTATAGTGTCGGC | -0.521 | -0.6 | -0.559 | -1.3 | -0.499 | -0.418 | -0.74 | -0.784
30 | GCGACTGGGGCAACGCAGGTTACCATAAGGTTGG | 1.32 | 0.851 | 0.785 | -0.722 | 0.638 | 2.88 | 0.105 | -0.176
31 | AATACAGGGTCACTAGGCCAGGGTAGGTACGAAT | 3.44 | 4.88 | 4.64 | 2.33 | 5.25 | 3.41 | 1.34 | 2.71
32 | TCAGCTAGGTCAGTTGGTCAGCTAACGAGCTGCC | 2.61 | 2.79 | 3.45 | 0.986 | 0.749 | 0.928 | -0.339 | -0.91
33 | ACTATTAGTTGAGACGAGGGCGACCGATAGGTTG | 0.339 | 0.187 | 0.419 | 0.572 | 0.161 | 1.23 | -0.4 | 0.337
34 | CGTCCAAGGTCAAGGTCAGTCAAAGAGACTCGAA | 5.15 | 6.95 | 7.59 | 4.09 | 6.7 | 4.16 | 3.61 | 3.55
35 | CCTAGTTGGTCAGGAGGGCACACACCGGATATGA | 1.73 | 1.52 | 1.53 | -0.604 | 0.657 | 0.623 | 0.029 | 0.549
36 | TGAATGAGGTTATATGATCAGGGAACGTTGCAAA | 0.492 | 1.64 | 0.971 | 1.26 | 2.06 | 1.98 | 0.364 | 0.855
37 | TCACACAGGTGAAGGTAACTCAGGTACGCAGTCG | 0.561 | 0.746 | 0.701 | 0.879 | 1.18 | 1.4 | 0.16 | 0.257
38 | ATATTTAGGTTAGCTGGGGTCATTCAGACTAGGC | 3.93 | 4.05 | 3.26 | 2.19 | 5.09 | 5.1 | 4.01 | 6.12

Row | Sequence | PBM binding z-score [1] | PBM binding z-score [2] | PBM binding z-score [3] | PBM binding z-score [4] | PBM binding z-score [5] | PBM binding z-score [6] | PBM binding z-score [7] | PBM binding z-score [8]
39 | CCAGACAGGTGAAAGGTAACTCGGTCTGGTACGC | 0.705 | 1.23 | 0.639 | -0.242 | 2.27 | 0.879 | 0.0486 | -0.126
40 | CCGACCGGGGCAAGGTTACCATAACGCACAGCCA | 1.54 | 1.65 | 1.73 | -0.596 | 1.39 | 1.64 | 0.837 | 0.12
41 | TCCTGTAGATCAACAGGAGGTTAAGAAAGATCGA | 0.374 | 0.894 | 0.158 | -0.0672 | 0.88 | 0.931 | -0.958 | -0.104
42 | TAGCCTAGGTCATTGCGCCAGTATAGTACGCATC | 2.53 | 3.8 | 3.99 | 1.74 | 3 | 2.8 | 1.07 | 1.54
43 | CAAACTAGGTCAAAGGCCAAAGTCGAGCCAACCA | 3.34 | 5.06 | 4.83 | 1.8 | 4.98 | 3.05 | 0.429 | 0.659
44 | AGTCATAGTTCATCTAGGTAACGTAAGATATGCT | 2.23 | 3.01 | 3.33 | 2.6 | 2.02 | 2.21 | 0.0435 | 2.02
45 | TCTATTAGTTGATTAGGGCAAGCGAAACAGCGGA | 0.589 | 0.429 | 0.466 | 0.689 | 0.305 | 0.409 | 0.23 | 0.398
46 | CCTGCTAGGTCAATGGTCAGCGAAAGCAGCTCGC | 2.63 | 3.65 | 4.18 | 1.73 | 2.11 | 2.32 | 0.558 | -0.0463
47 | TCTCGGAGGACACGAAAGGTCCGAGCTCGACATC | 0.997 | 0.805 | 1.35 | 0.605 | 0.384 | 1.62 | 0.526 | 0.0895
48 | GGTGCTAGGTCAACTGATGGTCAGCTAAAGCTCG | 3.76 | 5.3 | 5.75 | 1.28 | 2.7 | 2.99 | 1.07 | 0.446
49 | ATCTCTAGGTAAAGTTCAGTGTAAGATCGATAGA | 2.72 | 2.02 | 2.42 | 1.71 | 1.19 | 1.65 | 0.624 | 2.46
50 | CGTCCAAGGTGAGAGAGGTCAGTGAATGCCGAGT | 4.13 | 3.38 | 3.7 | 0.994 | 2.89 | 3.33 | 1.95 | 3.07
51 | TCTTTTAGATCAACAGGAGGTTAAGAAAGATCGA | 0.623 | 1.24 | 0.914 | 1.31 | 1.48 | 1.08 | -0.0396 | -0.0983
52 | ACTAGTTGGGCAGCTGAGGTCACACACAATTCGG | 3.83 | 3.56 | 3.17 | 1.21 | 3.56 | 4.63 | 4.73 | 2.9
53 | ACTCGGAGGACAAAGGTCATAGCTACGCCAGTGA | 4.7 | 6.88 | 5.24 | 1.91 | 6.51 | 4.13 | 1.2 | 2.55
54 | CCTACTGGGCCATCACGTCATTGATATCAACGTT | 0.0558 | 0.0905 | 0.383 | -0.0697 | -0.108 | -0.192 | 0.107 | -0.136
55 | GCTGCTAGGTCCGGTTGGTCAGCTAACGGGTACG | -0.107 | -0.731 | -0.757 | -0.46 | -0.726 | -0.903 | -0.944 | -0.324
56 | CTACCAAGGTGAACAAGGTCGTTGAGTACTATTC | 2.27 | 1.92 | 1.43 | 1.64 | 2.39 | 3.28 | 1.83 | 3.27
